The record followed here is PubChem BioAssay (EPA / NIEHS).

Molecules are shown by their SMILES. Activity calls are given as the source filed them. Rule for the calls: active = hit-call score of the fitted dose curve at least 0.9, where 1 is the maximum; inactive = score below 0.9.

Chain of Hypoxia-inducible factor 1-alpha (Homo sapiens) (Q16665 whole entry, looked up): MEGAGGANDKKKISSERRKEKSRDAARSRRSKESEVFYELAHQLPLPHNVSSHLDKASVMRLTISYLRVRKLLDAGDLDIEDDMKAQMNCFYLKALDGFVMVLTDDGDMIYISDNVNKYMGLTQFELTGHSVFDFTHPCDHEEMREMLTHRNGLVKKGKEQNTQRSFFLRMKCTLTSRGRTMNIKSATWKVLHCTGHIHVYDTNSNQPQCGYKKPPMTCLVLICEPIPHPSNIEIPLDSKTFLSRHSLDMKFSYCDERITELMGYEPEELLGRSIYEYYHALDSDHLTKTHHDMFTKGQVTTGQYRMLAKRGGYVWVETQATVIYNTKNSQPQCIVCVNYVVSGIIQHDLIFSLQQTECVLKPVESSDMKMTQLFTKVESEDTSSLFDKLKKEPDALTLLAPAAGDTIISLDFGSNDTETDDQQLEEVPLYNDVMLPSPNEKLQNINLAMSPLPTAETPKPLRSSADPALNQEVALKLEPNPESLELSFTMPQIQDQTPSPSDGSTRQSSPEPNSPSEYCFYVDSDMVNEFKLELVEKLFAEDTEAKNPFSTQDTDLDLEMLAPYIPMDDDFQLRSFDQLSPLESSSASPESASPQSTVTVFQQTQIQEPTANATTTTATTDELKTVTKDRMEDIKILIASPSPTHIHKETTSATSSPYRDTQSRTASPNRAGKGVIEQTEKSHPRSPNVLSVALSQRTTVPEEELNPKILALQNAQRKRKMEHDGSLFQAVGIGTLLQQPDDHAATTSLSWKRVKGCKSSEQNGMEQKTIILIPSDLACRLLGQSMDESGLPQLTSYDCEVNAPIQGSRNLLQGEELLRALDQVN

Read-out in one test: Heat shock 70 kDa protein 1 (HSPA1A), gene 3303
Kind of test: LTEA_HepaRG_HSPA1A: Life Technologies and Expression Analysis (LTEA) Assay for Heat shock 70 kDa protein 1 (HSPA1A) using HepaRG (AID 2283502). The following applies: mRNA level, 48 h; actives raise or lower the signal. The essentials: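 An oxidative-stress marker readout: HepaRG cells treated 48 h in duplicate with an eight-point series (highest 100 uM) had HSPA1A mRNA quantified by TaqMan qRT-PCR. Activity was fitted in both directions using 0.5% DMSO as baseline.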
As for `Oc1c(Cl)cc(Cl)cc1Cl`, the compound was classed as inactive.

In the case of `O=C(O)C1(c2ccc3c(c2)OC[C@H](Cc2ccc(-c4ccccc4)cc2)[C@H]3O)CCCC1`, the AC50 is 78.2 µM (active).

With `CC(C)(C)c1ccccc1O`, the outcome was inactive.

For `CC(C)O.CC(C)O.OCCN(CCO)CCO.OCCN(CCO)CCO.[Ti]`, the compound was classed as inactive.

Take `CN(C)C(=S)S`: the result was inactive.

Turning to `CCCCCCCCCCCCc1cccc(S(=O)(=O)O)c1`, the AC50 was 59.4 µM (active).

For `Cc1cc(C)cc(C)c1`, the result was inactive.

As for `N#Cc1cccnc1`, the call was inactive.

With `COc1ccccc1N`, the compound was called inactive.

As to `Clc1cccc(Cl)c1Cl`, the outcome was inactive.

Regarding `Oc1cc(Cl)c(Cl)cc1Cl`, the outcome was inactive.

As for `O=C(N[C@H]1CN2CCC1CC2)c1ccc2c(c1)OCCO2`, the outcome was inactive.

Consider `OCCN(CCO)CCO`, for which the compound was classed as inactive.

Take `Clc1cccc(Cl)c1`: the compound was classed as inactive.

Read-out in another test: Hypoxia-inducible factor 1-alpha (Homo sapiens) (UniProt Q16665)
Description: LTEA_HepaRG_HIF1A: Life Technologies and Expression Analysis (LTEA) Assay for Hypoxia-inducible factor 1 (HIF1A) Trancription factor using HepaRG (AID 2283503). Particulars: mRNA level, 48 h; actives raise or lower the signal. A digest of the protocol: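 Gain- or loss-of-signal HIF1A mRNA changes are fitted against a DMSO baseline. HepaRG cultures receive eight concentrations, highest 100 uM, for 48 h in serum-free induction medium with 0.5% DMSO.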
Take `Oc1c(Cl)cc(Cl)cc1Cl`: the result was inactive.

As for `O=C(O)C1(c2ccc3c(c2)OC[C@H](Cc2ccc(-c4ccccc4)cc2)[C@H]3O)CCCC1`, the AC50 is 82.3 µM (active).

As to `CC(C)(C)c1ccccc1O`, the compound was called inactive.

On to `CC(C)O.CC(C)O.OCCN(CCO)CCO.OCCN(CCO)CCO.[Ti]`, for which the outcome was inactive.

Take `CN(C)C(=S)S`: the compound was classed as inactive.

In the case of `CCCCCCCCCCCCc1cccc(S(=O)(=O)O)c1`, the AC50 is 16.5 µM (active).

Regarding `Cc1cc(C)cc(C)c1`, the compound was called inactive.

As for `N#Cc1cccnc1`, the compound was called inactive.

For the compound `COc1ccccc1N`, the outcome was inactive.

In the case of `Clc1cccc(Cl)c1Cl`, the compound was classed as inactive.

As for `Oc1cc(Cl)c(Cl)cc1Cl`, the outcome was inactive.

For `O=C(N[C@H]1CN2CCC1CC2)c1ccc2c(c1)OCCO2`, the compound was classed as inactive.

As to `OCCN(CCO)CCO`, the compound was called inactive.

`Clc1cccc(Cl)c1`: the outcome was inactive.

Read-out in another test: 3-Hydroxy-3-Methylglutaryl-CoA Synthase 2 (HMGCS2), HMGCS2 (gene 3158)
Description: LTEA_HepaRG_HMGCS2: Life Technologies and Expression Analysis (LTEA) Assay for 3-Hydroxy-3-Methylglutaryl-CoA Synthase 2 (HMGCS2) using HepaRG (AID 2283504). The following applies: mRNA level, 48 h; actives raise or lower the signal. A digest of the protocol: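 Human HepaRG cells in serum-free induction medium were exposed in duplicate for 48 h to 8-point half-log series from 100 uM top in 0.5% DMSO. HMGCS2 mRNA measured by TaqMan qRT-PCR, normalised to ACTB, GAPDH, POLR2A; bidirectional fit versus DMSO.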
As for `Oc1c(Cl)cc(Cl)cc1Cl`, the call was inactive.

On to `O=C(O)C1(c2ccc3c(c2)OC[C@H](Cc2ccc(-c4ccccc4)cc2)[C@H]3O)CCCC1`, for which the outcome was inactive.

With `CC(C)(C)c1ccccc1O`, the compound was called inactive.

Turning to `CC(C)O.CC(C)O.OCCN(CCO)CCO.OCCN(CCO)CCO.[Ti]`, the compound was called inactive.

Turning to `CN(C)C(=S)S`, the outcome was inactive.

With `CCCCCCCCCCCCc1cccc(S(=O)(=O)O)c1`, the AC50 is 37.9 µM (active).

Take `Cc1cc(C)cc(C)c1`: the result was inactive.

Regarding `N#Cc1cccnc1`, the compound was called inactive.

Consider `COc1ccccc1N`, for which the compound was classed as inactive.

As for `Clc1cccc(Cl)c1Cl`, the call was inactive.

With `Oc1cc(Cl)c(Cl)cc1Cl`, the call was inactive.

For the compound `O=C(N[C@H]1CN2CCC1CC2)c1ccc2c(c1)OCCO2`, the compound was classed as inactive.

`OCCN(CCO)CCO`: the call was inactive.

On to `Clc1cccc(Cl)c1`, for which the outcome was inactive.

Read-out in another test: HGF (gene 3082)
Description: LTEA_HepaRG_HGF: Life Technologies and Expression Analysis (LTEA) Assay for Hepatocyte Growth Facto (HGF) using HepaRG (AID 2283505). The following applies: mRNA level, 48 h; actives raise or lower the signal. The essentials: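 Differentiated HepaRG cells in serum-free induction medium exposed 48 h in duplicate, 8 half-log concentrations from 100 uM in 0.5% DMSO. HGF mRNA by qRT-PCR, normalised to ACTB, GAPDH, POLR2A; bidirectional fitting.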
On to `O=C(O)C1(c2ccc3c(c2)OC[C@H](Cc2ccc(-c4ccccc4)cc2)[C@H]3O)CCCC1`, for which the compound was classed as inactive.

As for `CC(C)(C)c1ccccc1O`, the outcome was inactive.

In the case of `CC(C)O.CC(C)O.OCCN(CCO)CCO.OCCN(CCO)CCO.[Ti]`, the compound was called inactive.

Take `CN(C)C(=S)S`: the outcome was inactive.

Take `CCCCCCCCCCCCc1cccc(S(=O)(=O)O)c1`: the call was inactive.

Consider `Cc1cc(C)cc(C)c1`, for which the outcome was inactive.

In the case of `N#Cc1cccnc1`, the compound was classed as inactive.

For the compound `COc1ccccc1N`, the result was inactive.

For `Clc1cccc(Cl)c1Cl`, the compound was classed as inactive.

As to `Oc1cc(Cl)c(Cl)cc1Cl`, the compound was classed as inactive.

For `O=C(N[C@H]1CN2CCC1CC2)c1ccc2c(c1)OCCO2`, the compound was classed as inactive.

`OCCN(CCO)CCO`: the outcome was inactive.

On to `Clc1cccc(Cl)c1`, for which the outcome was inactive.

Read-out in another test: Insulin Like Growth Factor 1 (IGF1), IGF1 (gene 3479)
Kind of test: LTEA_HepaRG_IGF1: Life Technologies and Expression Analysis (LTEA) Assay for Insulin Like Growth Factor 1 (IGF1) using HepaRG (AID 2283506). The following applies: mRNA level, 48 h; actives raise or lower the signal. A digest of the protocol:
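Endpoint: IGF1 mRNA change by qRT-PCR, housekeeping-normalized, fitted bidirectionally relative to 0.5% DMSO vehicle. Human HepaRG cells were treated 48 h in serum-free induction medium, eight half-log concentrations topping at 100 uM.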
For the compound `Oc1c(Cl)cc(Cl)cc1Cl`, the result was inactive.

With `O=C(O)C1(c2ccc3c(c2)OC[C@H](Cc2ccc(-c4ccccc4)cc2)[C@H]3O)CCCC1`, the AC50 was 15.8 µM (active).

`CC(C)(C)c1ccccc1O`: the result was inactive.

Turning to `CC(C)O.CC(C)O.OCCN(CCO)CCO.OCCN(CCO)CCO.[Ti]`, the compound was called inactive.

As for `CN(C)C(=S)S`, the compound was classed as inactive.

With `CCCCCCCCCCCCc1cccc(S(=O)(=O)O)c1`, the result was inactive.

`Cc1cc(C)cc(C)c1`: the compound was called inactive.

Turning to `N#Cc1cccnc1`, the call was inactive.

On to `COc1ccccc1N`, for which the compound was classed as inactive.

Consider `Clc1cccc(Cl)c1Cl`, for which the outcome was inactive.

Regarding `Oc1cc(Cl)c(Cl)cc1Cl`, the result was inactive.

In the case of `O=C(N[C@H]1CN2CCC1CC2)c1ccc2c(c1)OCCO2`, the result was inactive.

In the case of `OCCN(CCO)CCO`, the call was inactive.

For `Clc1cccc(Cl)c1`, the compound was called inactive.

Read-out in another test: Intercellular Adhesion Molecule 1 (ICAM1), ICAM1 (gene 3383)
Kind of test: LTEA_HepaRG_ICAM1: Life Technologies and Expression Analysis (LTEA) Assay for Intercellular Adhesion Molecule 1 (ICAM1) using HepaRG (AID 2283507). Particulars: mRNA level, 48 h; actives raise or lower the signal. The essentials:
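Differentiated human HepaRG cells in serum-free induction medium exposed 48 h in duplicate to 8 half-log concentrations (top 100 uM, 0.5% DMSO). ICAM1 mRNA quantified by TaqMan qRT-PCR, normalized to ACTB, GAPDH and POLR2A; bidirectional fitting versus DMSO.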
With `Oc1c(Cl)cc(Cl)cc1Cl`, the outcome was inactive.

Take `O=C(O)C1(c2ccc3c(c2)OC[C@H](Cc2ccc(-c4ccccc4)cc2)[C@H]3O)CCCC1`: the AC50 was 64.4 µM (active).

On to `CC(C)(C)c1ccccc1O`, for which the outcome was inactive.

On to `CC(C)O.CC(C)O.OCCN(CCO)CCO.OCCN(CCO)CCO.[Ti]`, for which the compound was classed as inactive.

As for `CN(C)C(=S)S`, the result was inactive.

Consider `CCCCCCCCCCCCc1cccc(S(=O)(=O)O)c1`, for which the compound was called inactive.

Regarding `Cc1cc(C)cc(C)c1`, the compound was called inactive.

On to `N#Cc1cccnc1`, for which the outcome was inactive.

In the case of `COc1ccccc1N`, the compound was classed as inactive.

`Clc1cccc(Cl)c1Cl`: the outcome was inactive.

Turning to `Oc1cc(Cl)c(Cl)cc1Cl`, the compound was classed as inactive.

On to `O=C(N[C@H]1CN2CCC1CC2)c1ccc2c(c1)OCCO2`, for which the result was inactive.

Turning to `OCCN(CCO)CCO`, the compound was classed as inactive.

Regarding `Clc1cccc(Cl)c1`, the result was inactive.

Read-out in the next test: Insulin-like growth factor-binding protein 1 (IGFBP1), IGFBP1 (gene 3484)
Kind of test: LTEA_HepaRG_IGFBP1: Life Technologies and Expression Analysis (LTEA) Assay for Insulin-like growth factor-binding protein 1 (IGFBP1) using HepaRG (AID 2283508). Particulars: mRNA level, 48 h; actives raise or lower the signal. The essentials:
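HepaRG cells, plated 48 h then switched to serum-free induction medium, exposed in duplicate for 48 h to 8-point half-log series from 100 uM in 0.5% DMSO. mRNA measured by qRT-PCR, normalized to ACTB/GAPDH/POLR2A; bidirectional fit versus DMSO.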
Take `Oc1c(Cl)cc(Cl)cc1Cl`: the compound was called inactive.

In the case of `O=C(O)C1(c2ccc3c(c2)OC[C@H](Cc2ccc(-c4ccccc4)cc2)[C@H]3O)CCCC1`, the AC50 was 50 µM (active).

Take `CC(C)(C)c1ccccc1O`: the result was inactive.

On to `CC(C)O.CC(C)O.OCCN(CCO)CCO.OCCN(CCO)CCO.[Ti]`, for which the compound was classed as inactive.

Consider `CN(C)C(=S)S`, for which the compound was classed as inactive.

Regarding `CCCCCCCCCCCCc1cccc(S(=O)(=O)O)c1`, the result was inactive.

As for `Cc1cc(C)cc(C)c1`, the compound was classed as inactive.

On to `N#Cc1cccnc1`, for which the result was inactive.

For `COc1ccccc1N`, the result was inactive.

For the compound `Clc1cccc(Cl)c1Cl`, the compound was called inactive.

Take `Oc1cc(Cl)c(Cl)cc1Cl`: the result was inactive.

As to `O=C(N[C@H]1CN2CCC1CC2)c1ccc2c(c1)OCCO2`, the compound was classed as inactive.

Regarding `OCCN(CCO)CCO`, the compound was called inactive.

`Clc1cccc(Cl)c1`: the outcome was inactive.
